The record followed here is the antibiotic and cytotoxicity screens of Wong et al. (2023).

Hit rate of the full screen: of about 39,000 compounds, about 1,500 (3.8%) were called active. The full list was thinned out, with actives kept by preference.

The assay concerns HSkMC (human skeletal muscle cells). In words: cytotoxicity call (relative viability < 0.9). The conditions noted are these: 10 µM.
As to `COc1cccc(NC(=O)N[C@@H]2C=C[C@@H](CC(=O)N3CCN(C)CC3)O[C@H]2CO)c1`, the cytotoxicity call was “inactive”.
On to `C[C@@H]1CN([C@@H](C)CO)S(=O)(=O)c2ccc(C#CCN(C)C)cc2O[C@@H]1CN(C)Cc1ccccc1F`, for which the cytotoxicity call was “inactive”.
In the case of `C[C@H]1CN([C@@H](C)CO)C(=O)c2cc(NS(=O)(=O)c3cn(C)cn3)ccc2O[C@@H]1CN(C)Cc1ccc(C(=O)O)cc1`, the cytotoxicity call is “inactive”.
For the molecule `C[C@@H]1CN([C@H](C)CO)C(=O)c2cc(NC(=O)Nc3ccc(C(F)(F)F)cc3)ccc2O[C@@H](C)CCCCO[C@H]1CN(C)S(=O)(=O)c1cn(C)cn1`, the cytotoxicity call was “inactive”.
With `COc1ccc2c3c(n(c2c1)C)[C@H](CO)N(C[C@]13CCN(CC1)C(=O)c1cnccn1)C(=O)c1cnccn1` the entry was “inactive”.
With `C[C@H](CO)N1C[C@H](C)[C@H](CN(C)Cc2ccc(C(=O)Nc3ccccc3N)cc2)Oc2ccc(NC(=O)Nc3ccc(C(F)(F)F)cc3)cc2C1=O` the entry was “active”.
With `C[C@@H]1CN([C@@H](C)CO)C(=O)c2cc(C#Cc3ccccc3F)cnc2O[C@@H]1CN(C)C(=O)Cc1cccnc1` the entry was “inactive”; with `COc1cc(-c2ccc(NN=C3C=Cc4c(S(=O)(=O)O)cc(S(=O)(=O)O)c(N)c4C3=O)c(OC)c2)ccc1NN=C1C=Cc2c(S(=O)(=O)O)cc(S(=O)(=O)O)c(N)c2C1=O`, “active”; with `COc1cccc(C#Cc2ccc([C@@H]3[C@H](CO)N4C(=O)CN(S(=O)(=O)c5ccccc5C)C[C@@H]34)cc2)c1`, “inactive”.
For `C[C@H]1CN([C@@H](C)CO)C(=O)Cc2cc(NC(=O)CCCCCC(=O)Nc3ccccc3N)ccc2O[C@@H]1CN(C)Cc1ccc(Oc2ccccc2)cc1`, the cytotoxicity call was “inactive”.
With `COc1ccc(S(=O)(=O)N(C)C[C@H]2Oc3ccc(NS(C)(=O)=O)cc3C(=O)N([C@@H](C)CO)C[C@H]2C)cc1` the entry was “inactive”; with `COc1ccc(C#Cc2ccc3c(c2)[C@]2(C(=O)N3)[C@H](C(=O)N3CCc4cc(OC)c(OC)cc4C3)[C@H]3C(=O)O[C@H](c4ccccc4)[C@H](c4ccccc4)N3[C@@H]2c2ccc(O)cc2)cc1`, “inactive”.
With `CC(C)NC(=O)N(C)C[C@@H]1OCCCC[C@@H](C)Oc2ccc(NC(=O)C3CCCCC3)cc2C(=O)N([C@@H](C)CO)C[C@@H]1C` the entry was “inactive”.
With `C[C@@H]1CN([C@@H](C)CO)C(=O)Cc2cc(NS(=O)(=O)c3cn(C)cn3)ccc2O[C@H]1CN(C)CC1CCCCC1` the entry was “inactive”; with `c1csc(CNc2ccc(NCc3cccs3)cc2)c1`, “inactive”; with `CC(CCC(=O)NCC(=O)O)C1CCC2C3C(O)CC4CC(O)CCC4(C)C3CC(O)C12C` (configuration not stated), “inactive”.
As to `COc1ccc(S(=O)(=O)N[C@@H]2C=C[C@H](CC(=O)N3CCC(Cc4ccccc4)CC3)O[C@@H]2CO)cc1`, the cytotoxicity call was “inactive”.
Consider `O=C(C[C@@H]1CC[C@@H]2[C@H](COC[C@H](O)CN2S(=O)(=O)c2cccc(F)c2)O1)NCCCN1CCOCC1`, for which the cytotoxicity call was “inactive”.
As for `CO[C@H](CN(C)S(=O)(=O)c1cccc(Cl)c1)[C@H](C)CN([C@H](C)CO)S(=O)(=O)c1ccc(Cl)cc1`, the entry is “inactive”; as for `O=C(C[C@@H]1C[C@@H]2c3cc(NC(=O)Nc4ccc(C(F)(F)F)cc4)ccc3O[C@@H]2[C@H](CO)O1)NCc1cc(F)ccc1F`, “inactive”.
For the molecule `CCSc1cccc2cccnc12`, the cytotoxicity call was “inactive”.
With `C[C@@H]1CN([C@H](C)CO)C(=O)CCCn2nncc2CO[C@@H]1CN(C)Cc1ccc(C(=O)Nc2ccccc2N)cc1` the entry was “inactive”; with `CN(C)C(=O)C[C@@H]1CC[C@@H]2[C@H](COC[C@H](O)CN2S(=O)(=O)c2ccc(Oc3ccccc3)cc2)O1`, “inactive”; with `C[C@H]1CCCCO[C@H](CN(C)C(=O)C2CCCCC2)[C@@H](C)CN([C@@H](C)CO)C(=O)c2cc(NC(=O)Nc3ccc(C(F)(F)F)cc3)ccc2O1`, “active”.
With `C[C@@H]1CCCCO[C@H](CN(C)Cc2ccc(C(=O)O)cc2)[C@H](C)CN([C@@H](C)CO)C(=O)c2cc(NC(=O)c3ccccc3)ccc2O1` the entry was “inactive”; with `COc1ccccc1S(=O)(=O)N[C@H]1CC[C@@H](CCNC(=O)C2CC2)O[C@@H]1CO`, “inactive”; with `CC(C)NC(=O)N1Cc2cc(C(=O)NC3Cc4ccccc4C3)nc(-c3cccc(-c4cccnc4)c3)c2[C@@H]1CCO`, “active”.
As for `C[C@H](CO)N1C[C@H](C)[C@@H](CN(C)C(=O)Nc2cccc3ccccc23)OCCCC[C@H](C)Oc2ccc(NS(=O)(=O)c3cccs3)cc2C1=O`, the entry is “active”; as for `Cc1sc(Nc2ccccc2)nc1-c1ccc(Cl)cc1`, “inactive”; as for `O=C(C[C@@H]1CC=CCC[C@@H](Cc2ccc(F)cc2)C(=O)OC[C@H](Cc2c[nH]c3ccccc23)NC1=O)N[C@@H](CO)Cc1ccccc1`, “inactive”.
As to `O=C(C[C@H]1CC[C@@H]2[C@H](COC[C@@H](O)CN2S(=O)(=O)c2cccc(F)c2)O1)NCCCN1CCOCC1`, the cytotoxicity call is “inactive”.
As for `CCNC(=O)C[C@@H]1C=C[C@@H](NC(=O)C2CC2)[C@@H](CO)O1`, the entry is “inactive”; as for `C[C@@H]1CN([C@@H](C)CO)S(=O)(=O)c2ccc(C#CC(C)(C)O)cc2O[C@@H]1CN(C)Cc1ccc(F)cc1`, “inactive”; as for `CC(=O)O[C@H]1C=C[C@@H](O)C1`, “inactive”.
In the case of `COc1c(OCCCN2CCOCC2)ccc2c1N=C(NC(=O)c1cnc(N)nc1)N1CCN=C21`, the cytotoxicity call is “inactive”.
Turning to `O=C(C[C@@H]1C=C[C@@H](NC(=O)CN2CCOCC2)[C@@H](CO)O1)NCc1cccc(F)c1`, the cytotoxicity call was “inactive”.
As for `C[C@@H]1CCCCO[C@H](CN(C)CC2CCCCC2)[C@H](C)CN([C@@H](C)CO)C(=O)c2cc(NS(=O)(=O)c3ccc(Cl)cc3)ccc2O1`, the entry is “active”.
Consider `O=C(C[C@H]1CC[C@H]2NC[C@@H](O)COC[C@@H]2O1)NCCN1CCCCC1`, for which the cytotoxicity call is “inactive”.
With `COc1ccc(-c2coc3cc(O)cc(OC)c3c2=O)cc1`, the cytotoxicity call was “inactive”.
For the molecule `CCCC#Cc1cnc2c(c1)C(=O)N([C@@H](C)CO)C[C@@H](C)[C@H](CN(C)S(=O)(=O)c1cccc(OC)c1)O2`, the cytotoxicity call was “inactive”.
With `C[C@H](CO)N1C[C@H](C)[C@@H](CN(C)C(=O)Cc2ccccn2)Oc2cc(C#Cc3ccccc3)ccc2S1(=O)=O` the entry was “inactive”; with `C[C@@H]1CN([C@@H](C)CO)C(=O)Cc2cc(NS(=O)(=O)c3ccc(Cl)cc3)ccc2O[C@@H]1CN(C)Cc1ccc(Cl)c(Cl)c1`, “active”; with `Cc1noc(C)c1S(=O)(=O)Nc1ccc2c(c1)C(=O)N([C@@H](C)CO)C[C@@H](C)[C@H](CN(C)C(=O)Nc1ccc(C(F)(F)F)cc1)OCCCC[C@H](C)O2`, “inactive”.
As for `CC(=O)N1[C@H](CNC(=O)CN2CCOCC2)[C@@H](c2ccccc2)[C@@H]1CO`, the cytotoxicity call was “inactive”.
With `COc1ccccc1CN(C)C[C@H]1OCc2ccccc2-c2c(n(C)c3ccccc23)C(=O)N([C@H](C)CO)C[C@H]1C` the entry was “inactive”.
With `COc1ccc(S(=O)(=O)Nc2ccc3c(c2)CC(=O)N([C@@H](C)CO)C[C@@H](C)[C@H](CN(C)Cc2ccc(Oc4ccccc4)cc2)O3)cc1` the entry was “inactive”; with `COc1ccc(NC(=O)Nc2cccc3c2O[C@@H](CN(C)Cc2ccc(-c4ccccc4)cc2)[C@H](C)CN([C@@H](C)CO)C3=O)cc1`, “inactive”; with `C[C@H]1CN([C@@H](C)CO)C(=O)c2cccc(NC(=O)C3CCCCC3)c2O[C@@H]1CN(C)Cc1ccc(Cl)c(Cl)c1`, “inactive”.
For the molecule `C[C@H](CO)N1C[C@H](C)[C@H](CN(C)CC2CCOCC2)Oc2ncc(C#Cc3cccc(F)c3)cc2C1=O`, the cytotoxicity call was “inactive”.
As to `C[C@@H]1CN([C@@H](C)CO)C(=O)c2cc(NC(=O)Nc3cccc4ccccc34)ccc2O[C@@H](C)CCCCO[C@H]1CN(C)CC1CC1`, the cytotoxicity call is “inactive”.
Regarding `C[C@@H]1CN([C@@H](C)CO)C(=O)c2c(c3ccccc3n2C)-c2ccccc2CO[C@@H]1CN(C)S(=O)(=O)c1ccc(C(F)(F)F)cc1`, the cytotoxicity call is “inactive”.
With `CN(c1ncccc1CNc1nc(Nc2ccc3c(c2)CC(=O)N3)ncc1C(F)(F)F)S(C)(=O)=O` the entry was “active”; with `COc1ccc(NC(=O)Nc2ccc3c(c2)C(=O)N([C@@H](C)CO)C[C@H](C)[C@@H](CN(C)Cc2ccc(C(=O)O)cc2)OCCCC[C@@H](C)O3)cc1`, “inactive”.
As for `C[C@@H]1CCCCO[C@H](CN(C)CC2CC2)[C@@H](C)CN([C@H](C)CO)C(=O)c2cc(NC(=O)Nc3cccc4ccccc34)ccc2O1`, the cytotoxicity call is “inactive”.
As for `COc1cccc(-c2cnc3c(c2)C(=O)N([C@H](C)CO)C[C@H](C)[C@H](CN(C)S(=O)(=O)c2cccs2)O3)c1`, the entry is “inactive”; as for `COc1ccc(NC(=O)Nc2ccc3c(c2)C(=O)N([C@H](C)CO)C[C@@H](C)[C@@H](CN(C)Cc2ccc(Cl)c(Cl)c2)O3)cc1`, “inactive”.
As for `C/C=C1\[C@@H](O[C@H]2O[C@@H](CO)[C@@H](O)[C@@H](O)[C@@H]2O)OC=C(C(=O)OC)[C@H]1CC(=O)OC[C@H]1[C@H](C)[C@H](OC(=O)C[C@@H]2C(C(=O)OC)=CO[C@H](O[C@H]3O[C@@H](CO)[C@@H](O)[C@@H](O)[C@@H]3O)/C2=C\C)C[C@@H]1[C@H](CO)COC(=O)C[C@@H]1C(C(=O)OC)=CO[C@@H](O[C@H]2O[C@@H](CO)[C@@H](O)[C@@H](O)[C@@H]2O)/C1=C\C`, the entry is “inactive”.
